# Measurements as given in PubChem BioAssay AID624330 (Southern Research Specialized Biocontainment Screening …, 2012).
# Among all 340,000 compounds or so, about 2,100 (0.62%) were called active. Not all results are given here. Results with a measured potency or affinity are listed apart. Values without a mark were called inactive.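 The calls were made as follows: active = first-screen hits whose inhibition reached a set limit at any dose in the follow-up dose series; inconclusive = inhibition above the set first-screen limit but never retested; inactive = the rest.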
# Target: Rac GTPase-activating protein 1 (Homo sapiens) (UniProt Q9H0H5)
# Sequence (Q9H0H5 whole entry, looked up): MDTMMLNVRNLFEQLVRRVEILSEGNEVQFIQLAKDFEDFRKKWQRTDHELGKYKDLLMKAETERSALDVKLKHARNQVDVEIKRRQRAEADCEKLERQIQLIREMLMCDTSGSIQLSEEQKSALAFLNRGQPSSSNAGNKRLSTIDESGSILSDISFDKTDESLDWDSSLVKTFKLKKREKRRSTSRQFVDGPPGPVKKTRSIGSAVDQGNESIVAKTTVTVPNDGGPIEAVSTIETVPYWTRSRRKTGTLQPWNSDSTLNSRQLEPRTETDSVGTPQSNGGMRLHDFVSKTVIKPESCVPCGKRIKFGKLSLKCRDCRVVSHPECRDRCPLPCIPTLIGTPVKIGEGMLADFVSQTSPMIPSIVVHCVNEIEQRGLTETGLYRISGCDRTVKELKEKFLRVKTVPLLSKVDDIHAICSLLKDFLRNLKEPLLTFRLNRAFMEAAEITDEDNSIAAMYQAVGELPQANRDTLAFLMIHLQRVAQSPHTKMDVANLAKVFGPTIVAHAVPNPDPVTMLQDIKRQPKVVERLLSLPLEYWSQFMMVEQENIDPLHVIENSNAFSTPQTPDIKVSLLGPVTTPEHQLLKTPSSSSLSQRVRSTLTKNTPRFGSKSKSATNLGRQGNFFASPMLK
# Assay: MgcRacGAP GTPase-activating activity inhibitors, confirmation, biochemical, ADP Hunter fluorescence, primary and confirmatory (AID 624330);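 also: fluorescence reports GDP produced by GAP-driven GTP hydrolysis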
# Conditions: MgcRacGAP-stimulated Rac1 GTP hydrolysis, at 30 µM, hits give high values, GST-tagged Rac1 F28L mutant substrate
row,Structure (SMILES),inhibition [%]
1,CCN(Cc1nc(-c2ccc(C)cc2)no1)C(=O)c1ccco1,2.23
2,Cc1nnc(NC(=O)CSc2ccccc2N)s1,6.42
3,CCOc1cccc2cc(C(=O)N3CCOCC3)c(=O)oc12,5.1
4,O=C(Cn1cccc1C(=O)c1ccccc1)NCc1cccnc1,14.8
5,O=C(CSc1nc2ccccc2[nH]1)Nc1c(F)c(F)c(F)c(F)c1F,1.98
6,COc1ccccc1S(=O)(=O)Cc1ccc(C(=O)NC2CCCCC2)o1,5.84
7,COc1cc(CN2CCCCCC2)cc(Br)c1O,15.4
8,COc1cc(CN2CCC(C(=O)N3CCCC(C)C3)CC2)cc(OC)c1O (centres undefined),26.8
9,CCOC(=O)C1CCN(Cc2ccc(O)c(OC)c2)CC1,27.4
10,CCOc1cc(CN2CCC(N3CCC(C(=O)NC4CC4)CC3)CC2)ccc1O,17.9
11,COc1cc(CN2CCC(C(=O)NC3CCCC3)CC2)cc(OC)c1O,23.1
12,COc1ccc(CN2CCC(C(=O)N3CCCC(C)C3)CC2)cc1OC (centres undefined),12.3
13,COCc1cc(C(C)=O)ccc1OCC(=O)Nc1ccc(NC(C)=O)cc1,1.37
14,CC(NC(=O)c1ccc(Br)o1)c1ccccc1 (centres undefined),7.96
15,CCC(=O)N(CCc1ccccc1)Cc1cc2cc3c(cc2[nH]c1=O)OCO3,8.92
16,N#CC(=Cc1ccccn1)c1nc(-c2ccc(Cl)cc2)cs1,6.28
17,Cc1ccc(C(=O)NCC(=O)NCC(=O)OCc2ccc(Cl)cc2)cc1,8.02
18,O=C(CCCn1c(=O)[nH]c2ccccc2c1=O)NCCSCc1ccccc1,-5.64
19,Cn1c(=O)[nH]c2c(cnn2C)c1=O,-2.19
20,CCCn1c(N)c(Br)c(=O)[nH]c1=O,12.3
21,Cn1nnnc1SCCNC(=O)C1CCC(=O)N(Cc2ccccc2F)C1 (centres undefined),11
22,Cc1cc(Nc2cccc([N+](=O)[O-])c2)c2ccccc2n1,13.8
23,Cc1cc(Nc2ccc([N+](=O)[O-])cc2)c2ccccc2n1,4.06
24,O=C(c1cccc(S(=O)(=O)N2CCc3ccccc32)c1)N1CCN(CCO)CC1,1.12

row,Structure (SMILES),inhibition [%]
1,O=C(NNc1c2ccccc2nc2ccccc12)c1ccccc1Cl,8.54
2,O=C(NNc1c2ccccc2nc2ccccc12)c1ccccc1O,9.79
3,Cc1ccc(S(=O)(=O)NCC(=O)N(CC2CCCO2)C(C(=O)NC2CCCC2)C(C)C)cc1 (centres undefined),-2.26
4,N#CCCN1CCn2c1nc1ccccc12,7.51
5,N#CCCN1CCN(CCC#N)C1=S,-2.38
6,COc1ccc(Cc2nc3c4c(ncn3n2)Oc2c(ccc3ccccc23)C4c2ccc(OC)c(OC)c2)cc1 (centres undefined),0.4
7,COc1cccc(-c2nnc(NC(=O)CCS(=O)(=O)c3ccc(F)cc3)o2)c1,9.6
8,OCC[C@H]1C[C@H](O)[C@@H](O)[C@]2(CCCc3ccccc3O2)O1,6.49
9,CC(C)(C)N(Cc1ccccc1)C(=O)COC(=O)/C=C/c1ccc2c(c1)OCO2,7.28
10,CC(NC(=O)N(Cc1ccccc1)Cc1ccc2c(c1)OCO2)(C(F)(F)F)C(F)(F)F,-1.55
11,CSc1cccc(NC(=O)COC(=O)C2CCN(S(=O)(=O)c3ccccc3)CC2)c1,3.95
12,CC[C@H]1CN2CCc3cc(OC)c(OC)cc3C2C[C@@H]1C[C@H]1NCCc2cc(OC)c(OC)cc21 (some centres undefined),5.06
13,CC[C@H]1CN2CCc3cc(OC)c(OC)cc3[C@@H]2C[C@@H]1C[C@H]1NCCc2cc(OC)c(OC)cc21,-1.46
14,Oc1cccc(NC(=S)N=Nc2c(O)[nH]c3ccc(Br)cc23)c1,21.1
15,Oc1[nH]c2ccc(Br)cc2c1N=NC(=S)Nc1ccc(F)cc1,2.02
16,Cc1ccc(NC(=S)N=Nc2c(O)[nH]c3ccccc23)cc1,9.95
17,COc1ccc(NC(=S)N=Nc2c(O)[nH]c3ccccc23)cc1,19.4
18,CC(=O)n1cc(/C=N/NC(=O)c2ccc([N+](=O)[O-])cc2)c2ccccc21,7.25
19,CCOC(=O)c1ccc(NC(=S)N(CCCN2CCCC(C)C2)Cc2ccco2)cc1 (centres undefined),3.37
20,Cc1ccc(-c2cc3c(nn2)-c2ccccc2C3=O)cc1,11.8
21,CC1CCC2(CC1)NC(=O)N(CC(=O)Nc1cccc(S(=O)(=O)N3CCCC3)c1)C2=O (centres undefined),4.59
22,CCOc1ccc(-n2nc(C(=O)NC3CCCCC3)c3ccccc3c2=O)cc1,-4.66
23,Nc1nc(N)c2nc(-c3ccccc3)c(N)nc2n1,4.54
24,Nc1[nH]c(=S)nc2nc(-c3ccccc3)c(-c3ccccc3)nc12,9.86

row,Structure (SMILES),inhibition [%]
1,COCC1CCCCC1OS(N)(=O)=O (centres undefined),10.2
2,Nc1ccc(Cc2ccc(N)c(C(=O)O)c2)cc1C(=O)O,7.39
3,Nc1ccc(Cc2ccc(N)c(O)c2)cc1O,-7.75
4,N#Cc1cc(C(=O)Cc2ccccc2)c[nH]1,-3.54
5,COc1cccc(C(=O)C2CCCN(C(=O)c3ccc(C#CC(C)(C)O)cc3)C2)c1 (centres undefined),1.51
6,COc1ccc(C(=O)N2c3ccccc3CC2C)cc1OC (centres undefined),3.63
7,COc1cc(OC)cc(C(=O)N2CCN(C3CCCCC3)CC2)c1,19.9
8,CC1CCCC(N2CCN(C(=O)c3ccc(F)cc3)CC2)C1 (centres undefined),19.6
9,COc1cccc(C(=O)N2CCN(C3CCC(c4ccccc4)CC3)CC2)c1 (centres undefined),14.9
10,O=C(c1ccccc1)N1CCN(C2CCCCCC2)CC1,25.4
11,O=C(c1ccc([N+](=O)[O-])cc1)N1CCCC1,13.8
12,O=C(c1ccc(F)cc1)N1CCN(C2CCC(c3ccccc3)CC2)CC1 (centres undefined),12.1
13,O=C(c1ccc(F)cc1)N1CCC(N2CCCCCC2)CC1,11
14,O=C(c1ccccc1)N1CCN(C2CCCCC2)CC1,44.8
15,COc1ccc(-n2c(SC3CCOC3=O)nc3ccccc3c2=O)cc1OC (centres undefined),7.23
16,FC(F)(F)c1cccc(N2CCN(C3CC4CCC3C4)CC2)c1 (centres undefined),-3.5
17,CC(C(=O)NCCN1CCOCC1)(c1ccccc1)c1ccccc1,9.67
18,CCN(Cc1cc(OC)c(OC)c(OC)c1)C(=S)Nc1cccc(SC)c1,8.44
19,COc1ccccc1CNS(=O)(=O)c1cc(C(=O)NCC2CCCO2)c(Cl)cc1Cl (centres undefined),4.61
20,O=C(c1nc[nH]c1C(=O)N1CCN(c2ccccc2)CC1)N1CCN(c2ccccc2)CC1,8.08
21,CN(CC(=O)Nc1ccccc1C(F)(F)F)C(=O)COc1cccnc1[N+](=O)[O-],2.02
22,C/C(=N\NC(=O)c1ccc(Cl)cc1)c1ccccn1,-1.19
23,Cc1sc2ncnc(N3CCC(C(=O)Nc4ccc(S(N)(=O)=O)cc4)CC3)c2c1C,6.51
24,CC1CCCC(N2CCN(C(=O)c3cccc(F)c3)CC2)C1 (centres undefined),13.7

row,Structure (SMILES),inhibition [%]
1,O=C(c1cccc(F)c1)N1CCC(N2CCCCCC2)CC1,27
2,CC(C)Oc1ccc(CNC(=O)c2cc(S(=O)(=O)N3CCOCC3)cn2C)cc1,7.69
3,Cc1ccc2c(CC(=O)OCc3csc(C)n3)coc2c1,3
4,Cc1ccc2c(CC(=O)O)coc2c1,-1.54
5,COc1ccc(CN2CCN(C(=O)c3cc(-c4cccnc4)nc4ccc(Cl)cc34)CC2)c(OC)c1OC,0.91
6,CCCn1c(=O)c2c(C(F)(F)F)cc(-c3ccco3)nc2n(CCC)c1=O,6.17
7,C/C(CC(=O)Nc1ccc(N(C)C)cc1)=N\NC(=O)c1ccc(C(C)(C)C)cc1,14.2
8,C/C(CC(=O)Nc1ccc(N(C)C)cc1)=N\NC(=O)c1ccc(Cl)cc1,21.2
9,C/C(CC(=O)Nc1ccc(N(C)C)cc1)=N\NC(=O)c1cnccn1,25.8
10,C/C(CC(=O)Nc1ccc([N+](=O)[O-])cc1)=N\NC(=O)c1ccccc1O,3.2
11,COc1cc(NC(=O)C/C(C)=N/NC(=O)C(OC)c2ccccc2)c(OC)cc1Cl (centres undefined),15.9
12,COC(C(=O)N/N=C(\C)CC(=O)Nc1ccc(Cl)cc1C)c1ccccc1 (centres undefined),0.47
13,C/C(CC(=O)Nc1ccc(N(C)C)cc1)=N\NC(=O)c1ccccn1,16.9
14,C/C(CC(=O)Nc1ccc([N+](=O)[O-])cc1)=N\NC(=O)c1ccccc1[N+](=O)[O-],7.35
15,CC1(C)CC(=O)C2=C(C1)C(c1cn(-c3ccccc3)nc1-c1ccccc1)C(C#N)=C(N)O2 (centres undefined),2.04
16,Cc1cc(Br)cc(C)c1NC(=S)NC(=O)CC(C)C,7.74
17,NC(N)=NS(=O)(=O)c1ccc(N/C=C/C(=O)c2ccc(Cl)c(Cl)c2)cc1,6.29
18,COC(=O)[C@H](CCSC)NC(=O)Cn1cnc2c(OCc3ccccc3)ncnc21,5.04
19,COc1ccc(OCC(=O)NNC(=O)c2ccc3c(=O)n4c(nc3c2)CCC4)cc1,8.67
20,COc1ccc(S(=O)(=O)N2CCN(C(=O)c3ccco3)CC2)c(C)c1C,1.7
21,O=C(O)c1cc(N2C(=O)C3C4C=CC(C4)C3C2=O)ccc1N1CCOCC1 (centres undefined),4.85
22,O=C(Nc1nccs1)C1CCCN1/C=C/C(=O)C(F)(F)F (centres undefined),-1.71
